The list is not random: actives were taken first. Their share in the collection is about 2.1%.
D2 antag: antagonists of human D2 dopamine receptor; P14416; 2% of 340,000 active; HEK293 TREx D2 cells, calcium flux, dopamine EC80; inhibition, % at 10 µM; in the data active = inhibition above about 30%; inactive = below that, where a call was filed; note: 0% is about no effect
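Calcium flux kinetic readout in an inducible HEK293 TREx D2 line plated overnight at 30 C. After 180 s compound exposure, an EC80 dopamine challenge follows with another 180 s kinetic read to detect antagonism.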
D2 PAM-1: positively modulates the human D2 dopamine receptor allosterically; P14416; HEK293 T-REx D2, calcium flux, EC20 dopamine potentiation; potentiation, % at 10 µM; 0.34% of 340,000 active;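 active = potentiation over 3 SD above the plate norm, cut at about 30% in these data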; note: 0% is about no effect
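Primary screen. Calcium kinetics in induced HEK293 T-REx D2 cells: compound pre-addition 180 s, EC20 dopamine, 180 s more.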
LDHA block: inhibitors of human lactate dehydrogenase A | P00338 | 0.15% of 480,000 active | AID 1347041 | purified LDHA, NADH/diaphorase-resazurin fluorescence; stronger effect = lower value | activity change, % (values are at about 110 or 230 µM); in the data active = activity change below about -30%; inconclusive = mostly about -25% to -30%;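 note: plate controls were DMSO wells for no effect and wells without enzyme for full effect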
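Resorufin fluorescence (ex540/em590), read at 0 and 20 min after diaphorase/resazurin addition, reports the NADH left after a 5 min room-temperature reaction of 2 nM human LDH5 with 0.06 mM NADH and 0.2 mM pyruvate.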
D2 ag-1: activates the human D2 dopamine receptor; HEK293 T-REx D2 cells, calcium flux agonist mode; activation, % at 2 µM; P14416; AID 485358; 0.53% of 340,000 active;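 active = activation over 3 SD above normal in the single-dose calcium agonist read, cut at about 30% in these data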; note: 0% is about no effect
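Agonism is scored from calcium flux in a force-coupled, inducible HEK293 cell line expressing D2, read kinetically for 180 s after compound addition against dopamine controls.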
D2 PAM-2: potentiates the human D2 dopamine receptor allosterically; 0.23% of 360,000 active; DiscoveRx D2 beta-arrestin cells, luminescence, 90 min; 100% = 57 uM dopamine signal; P14416; potentiation, % (test concentration not listed); AID 624464; in the data active = potentiation above about 50%; inconclusive = mostly about 30% to 49%
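D2 cells co-treated with compound plus 50 nM dopamine (EC20) for 90 min at 37 deg C to detect potentiation. Beta-arrestin recruitment was read as enzyme-fragment luminescence after 1 h at ambient temperature. Full response was set by 57 uM dopamine.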
D2 ag-2: activates the human D2 dopamine receptor. DiscoveRx PathHunter D2 beta-arrestin, luminescence, 90 min; 100% = 57 uM dopamine signal. 0.084% of 360,000 active. P14416. AID 624465. activation, % (concentration not given with the values); in the data active = activation above about 40%; inconclusive = between about 15% and that limit
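DiscoveRx PathHunter D2 beta-arrestin cells (2,100/well) attached overnight, then compound-stimulated 90 min at 37 C in HBSS/10 mM HEPES/0.1% Tween-20 buffer; beta-galactosidase complementation read by luminescence after 1 h at ambient temperature. Dopamine 57 uM final (EC100) as control.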
D3 ag: activates human D3 dopamine receptor beta-arrestin recruitment | shares compounds with D2 ag-1 | DiscoveRx D3 beta-arrestin cells, luminescence, 90 min | Potency, µM (titrated, usually from 76.9 µM), for the others: at the top dose activation, most hits filed as activators | 4% of 2,300 active | AID 720506;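 note: potency is the fitted concentration of half-maximal effect; 100% = dopamine control response; nearly all actives have a fitted effect of over 70% in size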
Target sequence (P35462 whole entry, looked up): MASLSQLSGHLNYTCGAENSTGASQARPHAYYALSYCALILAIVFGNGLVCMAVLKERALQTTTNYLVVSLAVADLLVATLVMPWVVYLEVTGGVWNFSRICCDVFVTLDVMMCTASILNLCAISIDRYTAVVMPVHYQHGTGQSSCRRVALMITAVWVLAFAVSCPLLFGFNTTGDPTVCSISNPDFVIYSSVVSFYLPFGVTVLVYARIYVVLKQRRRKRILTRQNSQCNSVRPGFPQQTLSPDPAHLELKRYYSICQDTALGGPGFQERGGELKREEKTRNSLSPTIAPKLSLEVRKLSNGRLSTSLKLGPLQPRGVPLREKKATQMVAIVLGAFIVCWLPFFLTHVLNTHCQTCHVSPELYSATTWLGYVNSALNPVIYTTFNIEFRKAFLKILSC
D2 ag-3: activates human D2 dopamine receptor in D3 counterscreen; shares compounds with D2 ag-1; DiscoveRx PathHunter D2 beta-arrestin, luminescence, 90 min; response scale: percent relative to full dopamine signal; Potency, µM (series often up to 76.9 µM), without a hit: at the top dose activation, usual class: activators; 5.9% of 2,300 active; AID 720507; note: potency is the fitted concentration of half-maximal effect; % of control where 0% means no effect; nearly all actives have a fitted effect of over 70% in size
The depositor's hits bear a star. Unless noted, calls come from the whole dose curve; as a rule, active = well fitted activation curve with a large enough effect; inconclusive = small, poorly fitted or top-dose-only effect; inactive = flat fitted curve, though single readings scatter.

For CCOc1ccc(CCNC(=O)c2ccc3nc(N4CCOCC4)sc3c2)cc1OCC the results were D2 antag 8, D2 PAM-1 7, LDHA block -1, D2 ag-1 0, D2 PAM-2 -4, D2 ag-2 0, D3 ag 14% and D2 ag-3 1%.
`COc1ccc(CN([C@H](C)CO)S(=O)(=O)N(Cc2ccccc2)[C@H](CO)C(C)C)cc1` gave D2 antag 5, D2 PAM-1 12, LDHA block 5, D2 ag-1 0, D2 PAM-2 -4, D2 ag-2 -1, D3 ag -5% and D2 ag-3 -6%.
Screening c1ccc(CN2CCN(c3ncnc4nc[nH]c34)CC2)cc1 returned D2 antag 68*, D2 PAM-1 -22, LDHA block -7, D2 ag-1 81*, D2 PAM-2 8, D2 ag-2 10, D3 ag 3% and D2 ag-3 inconclusive.
For O=C(CCSc1nc(-c2ccco2)cc(C(F)(F)F)n1)N1CCN(c2ccccn2)CC1 the results were D2 antag 6, D2 PAM-1 -17, LDHA block -2, D2 ag-1 52*, D2 PAM-2 2, D2 ag-2 0, D3 ag -7% and D2 ag-3 0%.
For O=C(CN1CCN(c2ccccn2)CC1)Nc1ccc(OCc2ccccc2)cc1 the results were D2 antag 57*, D2 PAM-1 9, LDHA block 0, D2 ag-1 13, D2 PAM-2 inconclusive, D2 ag-2 41*, D3 ag -5% and D2 ag-3 inconclusive.
`CC(=O)c1ccc(OC(=O)C2CSC3(C)CCC(=O)N23)cc1` (stereo not drawn) gave LDHA block 2, D2 PAM-2 11, D2 ag-2 0, D3 ag -4% and D2 ag-3 -2%.
CCc1ccc2c(c1)[C@]1(C(=O)N2)N2CCC[C@H]2[C@@H](C(=O)c2ccc(F)cc2)[C@]12C(=O)Nc1ccccc12 was read as LDHA block 11.
Screening Cc1cc(NC(=O)c2ccc3c(c2)C(=O)N(C)C3=O)no1 returned D2 antag -14, D2 PAM-1 6, LDHA block -7, D2 ag-1 1, D2 PAM-2 -4 and D2 ag-2 -5.
For Cc1[nH]c2ccccc2c1C(c1ccncc1)N1CCN(c2ccccc2F)CC1 (stereo not drawn) the results were D2 antag 3, D2 PAM-1 -4, LDHA block 2, D2 ag-1 13, D2 PAM-2 -7 and D2 ag-2 0.
Screening CCc1nc2ccccc2c(C(=O)OCC(=O)NCCc2ccccc2)c1C returned LDHA block 1.
COc1cccc(CC(=O)OCC(=O)N(C)CC(=O)Nc2ccccc2Cl)c1 was read as D2 antag 6, D2 PAM-1 -4, LDHA block -13, D2 ag-1 0, D2 PAM-2 -11, D2 ag-2 -5, D3 ag -9% and D2 ag-3 0%.
`COc1ccc([C@H]2CC(=O)C=C(c3ccc4cc[nH]c4c3)C2)cc1` gave D2 antag 0, D2 PAM-1 -4, LDHA block 6, D2 ag-1 -1, D2 PAM-2 -3, D2 ag-2 -2, D3 ag 2% and D2 ag-3 -2%.
`Cc1cc2nc(-c3cccc(NC(=O)c4cccnc4)c3)oc2cc1C` gave LDHA block 8.
CC(C)N1CCN(Cc2ccsc2)CC1CCO (stereo not drawn) was read as D2 antag 44*, D2 PAM-1 -22, LDHA block -5, D2 ag-1 44*, D2 PAM-2 -7, D2 ag-2 -4, D3 ag -10% and D2 ag-3 -2%.
For OC(CNCCc1ccc(C(F)(F)F)cc1)COc1cccc2ccccc12 (stereo not drawn) the results were D2 antag 21, D2 PAM-1 8, LDHA block 4, D2 ag-1 7, D2 PAM-2 -18, D2 ag-2 -10, D3 ag 26% and D2 ag-3 4%.
Screening Cc1ccc(S(=O)(=O)N(C)C)cc1NC(=O)COC(=O)CN1C(=O)c2ccccc2C1=O returned D2 antag -20, D2 PAM-1 -15, LDHA block -2, D2 ag-1 0, D2 PAM-2 -29, D2 ag-2 -4, D3 ag 4% and D2 ag-3 -4%.
`CCOP(=O)(OCC)c1nc(C(c2ccccc2)c2ccccc2)oc1NCc1cccnc1` gave LDHA block -7.
For O=C(Cc1ccccc1Cl)N1CCC(c2nc3c(nnn3Cc3ccccc3)c(=O)[nH]2)CC1 the results were LDHA block 1.
Cc1cccc(CN2CCN(c3ncccn3)CC2)c1 was read as D2 antag 83*, D2 PAM-1 -30, LDHA block -19, D2 ag-1 87*, D2 PAM-2 inconclusive, D2 ag-2 inconclusive, D3 ag inconclusive and D2 ag-3 7.9µM*.
`COc1ccccc1NC(=O)c1cc([N+](=O)[O-])ccc1NCCN1C(=O)CCC1=O` gave D2 antag -8, D2 PAM-1 -24, LDHA block -2, D2 ag-1 47*, D2 PAM-2 -5, D2 ag-2 -3, D3 ag -6% and D2 ag-3 -9%.
O=S(=O)(NCCCN1CCN(c2ccccc2F)CC1)c1cccc2cccnc12 was read as LDHA block -8, D2 PAM-2 1, D2 ag-2 -4, D3 ag 17% and D2 ag-3 14%.
Cc1ccc(NC(=O)CCCn2c(=O)oc3ccccc32)c(O)c1 was read as D2 antag -10, D2 PAM-1 4, LDHA block -2, D2 ag-1 0, D2 PAM-2 -11 and D2 ag-2 -1.
`Cc1ccc(NC(=O)CNC(=O)c2ccc3c(c2)OCO3)nc1` gave D2 antag 5, D2 PAM-1 -2, LDHA block -8, D2 ag-1 1, D2 PAM-2 -9, D2 ag-2 2, D3 ag -14% and D2 ag-3 -4%.
`CCOC(=O)N1CCN(C(=O)c2cc(N3C(=O)CCS3(=O)=O)ccc2Cl)CC1` gave LDHA block -12.
Screening O=C(CN1CCN(c2ccccn2)CC1)Nc1cccc(S(=O)(=O)N2CCCC2)c1 returned D2 antag 60*, D2 PAM-1 -34, LDHA block 0, D2 ag-1 60*, D2 PAM-2 -17, D2 ag-2 3, D3 ag inconclusive and D2 ag-3 28µM*.

Source: PubChem (National Center for Advancing Translational Sciences (NCATS))
